Assay [1] in a line: P. berghei load reduction in hepatocytes – cell-based, HepG2, luciferase luminescence, HepG2 viability, primary screen (AID 624349; in the data active means parasite load remaining mostly below about 12%, no sharp cut-off; inactive means mostly above about 10%;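 further: 100% = mean of DMSO negative control wells on the same plate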). The note with it: P. berghei liver stage in HepG2, luciferase luminescence, concentration not given here; parasite load remaining: stronger effect = lower value; viability: measured here: HepG2 viability without parasites.
Assay [2] can be described thus: EMT-state selective cytotoxicity in co-culture – imaging, PC-3E GFP, TEM4-18 mCherry, primary screen (AID 1345086;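 active means compounds killing one labelled cell type while sparing the other, by normalised counts and ratio limits, not self-fluorescent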;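 on all read-outs here: cells exposed to compound for 72 h before imaging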;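 on red/green cell ratio (normalised): normalised mesenchymal count divided by normalised epithelial count so high means epithelial killing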). Particulars: PC-3E GFP / TEM4-18 mCherry co-culture, imaging cell counts, at 1 µM; for red/green cell ratio (normalised): actives lie on both sides, counts scaled to control wells, 1 = unselective.
A short description of assay [3]: viability loss with induced miR-34 in A549 – imaging, A549 dox-inducible miR-34, nuclei and caspase counts, primary screen (AID 1347080). Particulars: A549 miR-34 inducible, Hoechst nuclei count, 48 h.
Assay [4] can be described thus: MELAS cybrid and Rieske KO viability enhancers – cell-based, MELAS cybrids, Rieske KO mouse fibroblasts, CellTiter-Glo, primary screen (AID 1508586;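 active means mean z-score across replicates of 1.96 or higher in either the MELAS or the Rieske mutant cell line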;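 further: z relative to plate mean and SD of compound and empty wells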). The note with it: low glucose.
The target in assay [5] is Mitogen-activated protein kinase 7 (Homo sapiens) (UniProt Q13164). Put plainly: Gal4-ERK5 driven luciferase induction – cell-based, HTS, primary screen (AID 1508626;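 active means luciferase signal above three times the same-plate solvent-only control wells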;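 further: luciferase driven by Gal4-ERK5 fusion binding five Gal4 sites before minimal TATA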). Particulars: HeLa Gal4-ERK5 transactivation, 18 h, at 5 µM, stronger effect = higher value.
Assay [6] can be described thus: galactose survival enhancers in mitochondrial complex I cybrids – cell-based, galactose medium, ATP luminescence, primary screen (AID 1645843;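 active means z-score of at least 1.8 in each of two replicates, scored against plate mean and spread of sample wells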;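 further: positive z means more ATP and so rescue of galactose-driven cybrid death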). Particulars: complex I mutant cybrid cells, 72 h, stronger effect = higher value.
Assay [7] addresses NAD(+) hydrolase SARM1 (Homo sapiens) (UniProt Q6SZW1). The experiment in a line: blocking NAD cleavage by SARM1 SAM-TIR – cell lysate, NAD-Glo luminescence (AID 1508614;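 active means compound whose remaining NAD level is above about 45 nM, limit read from the data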). The note with it: SAM-TIR HEK293T lysate NADase, at 1 µM, stronger effect = higher value.
A short description of assay [8]: compounds altering viability of human ES cells (AID 493140; call rule not given here;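 further: cells exposed to compounds for four days before counting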). Particulars: human embryonic stem cell survival screen; stronger effect = higher value.
The mark [9] stands for this setting: measured here: epithelial PC-3E GFP cell survival.
[10] abbreviates: measured here: mesenchymal TEM4-18 mCherry cell survival.
[11] abbreviates: stronger effect = lower value, cell number ratio, induced over uninduced.
[12] abbreviates: measured here: relative caspase fold change +Dox/-Dox.
Setting [13] is: measured here: total cells with miR-34 induction, stronger effect = lower value.
Where [14] appears, read: measured here: total cells without miR-34 induction.
[15] abbreviates: MELAS cybrid survival, CellTiter-Glo 48 h, stronger effect = higher value.
Where [16] appears, read: Rieske KO mouse fibroblast survival, CellTiter-Glo 72 h.

Results on eight compounds are retold here after PubChem BioAssay.

Values joined by “and” are separate entries in the source; they are usually repeats but may differ in a detail not shown here. Equal entries are not always repeated. Active and inactive are the calls of the source.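 How the source made its calls, unless noted: active means compounds whose cell count with miR-34 switched on is under 0.7 times the count with it off; inactive means the rest.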

Sequence of NAD(+) hydrolase SARM1 (Homo sapiens) (Q6SZW1 whole entry, looked up): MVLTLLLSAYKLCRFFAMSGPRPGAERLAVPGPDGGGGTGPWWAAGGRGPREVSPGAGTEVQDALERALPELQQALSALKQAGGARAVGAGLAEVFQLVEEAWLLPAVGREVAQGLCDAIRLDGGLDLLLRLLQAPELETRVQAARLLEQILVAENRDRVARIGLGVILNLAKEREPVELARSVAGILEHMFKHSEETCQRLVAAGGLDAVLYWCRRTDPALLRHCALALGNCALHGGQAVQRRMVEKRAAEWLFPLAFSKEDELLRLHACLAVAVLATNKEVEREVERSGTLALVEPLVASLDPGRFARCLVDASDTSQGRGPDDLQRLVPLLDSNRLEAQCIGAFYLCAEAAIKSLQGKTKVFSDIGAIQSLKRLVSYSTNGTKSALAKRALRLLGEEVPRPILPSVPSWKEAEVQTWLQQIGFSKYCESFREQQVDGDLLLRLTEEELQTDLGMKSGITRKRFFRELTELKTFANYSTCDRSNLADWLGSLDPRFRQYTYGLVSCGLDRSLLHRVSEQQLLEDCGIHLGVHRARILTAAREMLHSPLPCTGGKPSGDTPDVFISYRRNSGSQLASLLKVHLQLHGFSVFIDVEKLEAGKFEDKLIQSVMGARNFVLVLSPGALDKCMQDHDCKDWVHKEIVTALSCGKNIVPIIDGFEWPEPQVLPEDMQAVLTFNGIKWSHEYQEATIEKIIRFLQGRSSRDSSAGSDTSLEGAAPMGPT
Sequence of Mitogen-activated protein kinase 7 (Homo sapiens) (Q13164 whole entry, looked up, the tested form may be a part): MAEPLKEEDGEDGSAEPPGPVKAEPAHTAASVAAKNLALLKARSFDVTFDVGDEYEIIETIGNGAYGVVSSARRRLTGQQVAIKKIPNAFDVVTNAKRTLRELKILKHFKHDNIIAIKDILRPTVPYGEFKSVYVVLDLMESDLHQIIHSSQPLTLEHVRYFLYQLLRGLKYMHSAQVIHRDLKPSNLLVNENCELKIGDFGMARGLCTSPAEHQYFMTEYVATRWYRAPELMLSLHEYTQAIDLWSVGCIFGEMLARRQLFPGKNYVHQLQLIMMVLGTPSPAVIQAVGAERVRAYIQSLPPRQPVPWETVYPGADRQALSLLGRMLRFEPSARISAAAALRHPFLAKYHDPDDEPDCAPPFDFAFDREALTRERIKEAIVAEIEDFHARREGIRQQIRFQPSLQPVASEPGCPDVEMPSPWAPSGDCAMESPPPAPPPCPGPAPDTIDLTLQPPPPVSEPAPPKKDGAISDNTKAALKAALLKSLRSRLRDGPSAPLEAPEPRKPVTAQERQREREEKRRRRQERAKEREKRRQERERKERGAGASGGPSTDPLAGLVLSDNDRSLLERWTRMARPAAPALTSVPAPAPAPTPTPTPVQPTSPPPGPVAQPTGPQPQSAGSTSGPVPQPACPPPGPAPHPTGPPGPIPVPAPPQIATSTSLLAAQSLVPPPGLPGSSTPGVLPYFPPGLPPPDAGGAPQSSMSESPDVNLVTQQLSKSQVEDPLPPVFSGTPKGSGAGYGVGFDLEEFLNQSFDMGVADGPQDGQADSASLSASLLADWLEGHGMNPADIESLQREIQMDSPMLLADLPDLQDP

Turning to `CC1=C(/C=C/C(C)=C/C=C/C(C)=C/C=C/C=C(C)/C=C/C=C(C)/C=C/C2=C(C)C(=O)CCC2(C)C)C(C)(C)CCC1=O`, the parasite load remaining in assay [1] is 32.7% (inactive). Further, the viability in assay [1] amounted to 102%. Moreover, in assay [2], the red/green cell ratio (normalised) is 1.05 (inactive). Besides, the normalised cell number in assay [2] (setting [9]) was 0.85; in assay [2] (setting [10]), 0.9. Besides, the fold change in assay [3] (setting [11]) was 0.905 (inactive); in assay [3] (setting [12]), 1.09. Also, the cell count in assay [3] (setting [13]) is 10100; in assay [3] (setting [14]), 11200. Also, the z-score in assay [4] (setting [15]) is 0.499 (inactive); in assay [4] (setting [16]), 1.32; in assay [6], 0.415 (inactive). In assay [5], the luciferase signal is 100 AU (inactive).
`Oc1ccc2ccccc2c1`: in assay [2], the red/green cell ratio (normalised) is 0.96 (inactive). Moreover, the normalised cell number in assay [2] (setting [9]) is 0.82; in assay [2] (setting [10]) it was 0.79. Further, the fold change in assay [3] (setting [11]) is 0.874 (inactive); in assay [3] (setting [12]) it was 1.01. For the same compound, the cell count in assay [3] (setting [13]) amounted to 7170; in assay [3] (setting [14]), 8200. In assay [7], the remaining NAD is 10 nM (inactive).
Regarding `CC(CCc1ccc(O)cc1)NCC(O)c1ccc(O)cc1` (stereo not drawn), the parasite load remaining in assay [1] was 46.7% (inactive). Moreover, the viability in assay [1] was 106%. For the same compound, the red/green cell ratio (normalised) in assay [2] was 0.98 (inactive). Also, the normalised cell number in assay [2] (setting [9]) amounted to 0.86; in assay [2] (setting [10]), 0.84. For the same compound, the fold change is 0.934 (inactive) and 0.886 (inactive) in assay [3] (setting [11]); 0.997 and 0.914 in assay [3] (setting [12]). The cell count is 8460 and 9910 in assay [3] (setting [13]); 9050 and 11200 in assay [3] (setting [14]). Also, the z-score is 0.268 (inactive) in assay [4] (setting [15]), 0.193 in assay [4] (setting [16]) and 0.065 (inactive) in assay [6]. The remaining NAD in assay [7] is 10 nM (inactive).
As to `CC(O)(CC(=O)O)CC(=O)O`, the red/green cell ratio (normalised) in assay [2] was 1.15 (inactive). For the same compound, the normalised cell number amounted to 0.86 in assay [2] (setting [9]) and 0.99 in assay [2] (setting [10]). Moreover, the fold change is 0.913 (inactive) in assay [3] (setting [11]) and 1.16 in assay [3] (setting [12]). For the same compound, the cell count in assay [3] (setting [13]) came to 8220; in assay [3] (setting [14]), 9000. In addition, the remaining NAD in assay [7] was 10 nM (inactive).
For the compound `CC1(C)C(C=C(Cl)Cl)C1C(=O)OCc1cccc(Oc2ccccc2)c1` (stereo not drawn), in assay [2], the red/green cell ratio (normalised) is 0.81 (inactive). For the same compound, the normalised cell number amounted to 1.23 in assay [2] (setting [9]) and 1 in assay [2] (setting [10]). Besides, the figures for the fold change in assay [3] (setting [11]) and in assay [3] (setting [12]) were 0.928 (inactive) and 0.968, respectively. For the same compound, the cell count in assay [3] (setting [13]) was found to be 8290; in assay [3] (setting [14]), 8930. In addition, the remaining NAD in assay [7] is 10 nM (inactive).
As to `OCc1ccccc1`, in assay [2], the red/green cell ratio (normalised) was 0.94 (inactive). The normalised cell number came out at 1.12 in assay [2] (setting [9]) and 1.05 in assay [2] (setting [10]). The fold change is 0.891 (inactive) in assay [3] (setting [11]) and 0.934 in assay [3] (setting [12]). The cell count in assay [3] (setting [13]) is 8280; in assay [3] (setting [14]), 9290. For the same compound, the remaining NAD in assay [7] was 10 nM (inactive).
With `C=CCOC(Cn1ccnc1)c1ccc(Cl)cc1Cl` (stereo not drawn), the survival in assay [8] is 5.75 (inactive). Moreover, the parasite load remaining in assay [1] is 62.3% (inactive) and 49.7% (inactive). For the same compound, the viability in assay [1] was 79.2% and 101%. In assay [2], the red/green cell ratio (normalised) was 1.13 (inactive). Besides, the normalised cell number came to 1.28 in assay [2] (setting [9]) and 1.45 in assay [2] (setting [10]). Moreover, the fold change in assay [3] (setting [11]) was 0.977 (inactive) and 1.23 (inactive); in assay [3] (setting [12]) it was 0.912 and 0.451. Besides, the cell count in assay [3] (setting [13]) was 7830 and 4360; in assay [3] (setting [14]), 8020 and 3550. In addition, the results for the z-score in assay [4] (setting [15]) and in assay [4] (setting [16]) were -0.315 (inactive) and -1.27, respectively. For the same compound, the remaining NAD in assay [7] is 10 nM (inactive).
For the compound `Cc1c(O)c(=O)n(-c2ccccc2)n1C`, the survival in assay [8] was 23.9 (inactive). In addition, the parasite load remaining in assay [1] was 37.6% (inactive) and 51.4% (inactive). Moreover, the viability in assay [1] was 95.8% and 94.4%. In addition, the red/green cell ratio (normalised) in assay [2] was 0.78 (inactive). In addition, the normalised cell number in assay [2] (setting [9]) came out at 1.09; in assay [2] (setting [10]), 0.85. Also, the fold change is 0.946 (inactive) in assay [3] (setting [11]) and 1.41 in assay [3] (setting [12]). Further, the cell count worked out at 8310 in assay [3] (setting [13]) and 8790 in assay [3] (setting [14]). The z-score in assay [4] (setting [15]) is 0.46 (inactive); in assay [4] (setting [16]), -0.0513.

By viability is commonly meant a read-out of living cells in per cent, often relative to untreated cells.
